A selection: hits, their analogues and other compounds. The true share with any hit is near 15%.
Pf growth 96h – Primary qHTS for delayed death inhibitors of the malarial parasite plastid, 96 hour incubation | P. falciparum luciferase reporter growth, 96 h | Potency, µM (top dose mostly 28.7 µM), most hits filed as inhibitors | actives 6.9% (n = 320,000)
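Infected RBCs, 2% Hct / 0.05% parasitemia final; luciferase-reporter P. falciparum; cpd 96 h, 37 C, 5% CO2; luciferase detection reagent; luminescence.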
HCV inh – qHTS Assay for Inhibitors of Hepatitis C Virus (HCV); AID 651820, 2012; Huh7.5.1 HCVcc-Cre infection, luciferase reporter, 44 h; actives 3.4% (n = 340,000); Potency, µM (doses to about 41.8 µM), most hits filed as inhibitors
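A cell-based infection assay in which seeded cells (1,000 per well) receive test compound after 4 h, are inoculated with HCVcc-Cre at approximately 0.5 moi, and are incubated 44 h before luminescence detection.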
Sm TGR inh – qHTS Assay for the Inhibitors of Schistosoma Mansoni Peroxiredoxins | Schistosoma mansoni thioredoxin glutathione reductase (TGR), Q962Y6 | Potency, µM (highest dose often 114 µM), hits mostly inhibitors | AID 485364, 2010 | actives 3% (n = 360,000) | purified TGR, DTNB reduction, TNB absorbance 405 nm; also: nearly all actives have a fitted effect of over 60% in size
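Kinetic colorimetric format: TGR-catalysed, NADPH-driven DTNB reduction monitored via TNB absorbance. Enzyme dispensed at 20 nM; compound exposure 15 min at room temperature before reaction start.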
HCMV inh – qHTS Assay for inhibitors of the human cytomegalovirus (HCMV); HFF cells, HCMV-luciferase reporter, 72 h; active compounds read low; actives 4.5% (n = 410,000); activity change, negative = inhibition, % at 57.5 µM; in the data active = activity change below about -60%; inconclusive = no clear call, values can overlap the other calls; inactive = above about -39%
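HFF cells seeded 16 h at 37C, treated with compounds, infected with luciferase-reporter HCMV at MOI 1 PFU/cell; luciferase read at 72 h post infection, normalized to buffer-only and Salinomycin controls.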
SARS PLP yeast – qHTS of Yeast-based Assay for SARS-CoV PLP. S. cerevisiae expressing SARS-CoV PLpro, growth rescue. Potency, µM (doses to about 32.9 µM), hits mostly activators. actives 0.19% (n = 330,000). AID 485353, 2010; calls by dose curve; also: nearly all actives have a fitted effect of over 55% in size
Pf growth 48h – Primary qHTS for delayed death inhibitors of the malarial parasite plastid, 48 hour incubation; AID 504832, 2011; P. falciparum luciferase growth in erythrocytes, 48 h; actives 5.9% (n = 310,000); Potency, µM (series often up to 28.7 µM), most hits filed as inhibitors
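A one-generation exposure of luciferase-tagged malaria parasites in RPMI 1640/Albumax erythrocyte culture, 37 C and 5% CO2. Inhibition is inferred from decreased luminescence after adding detection reagent.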
A number is an active result. Unless noted, calls follow the shape of the dose curve; as a rule, active = well fitted curve in the direction sought with a large enough effect; inconclusive = small, poorly fitted or top-dose-only effect, or another doubt; inactive = no such curve, though single readings can be large; an effect the other way counts as inactive or inconclusive.

Results for COc1ccc(-n2nc3c(N4CCCC(C(=O)NCc5ccccc5C)C4)nnc(C)c3c2C)cc1 (configuration not stated) ?
Pf growth 96h: 2.1µM; Sm TGR inh: inactive; HCMV inh: -99; SARS PLP yeast: inactive; Pf growth 48h: 12µM

What do the screens show for `Cc1cccc(CSc2nc(-c3cccc(C)c3)nc3c2Cc2c(CO)cnc(C)c2O3)c1`?
Sm TGR inh: inactive; HCMV inh: inactive

How did CCN(CC)c1cccc(OCC(=O)N(C)CCC#N)c1 do in these assays?
Pf growth 96h: inactive; HCV inh: inactive; Sm TGR inh: inactive; HCMV inh: inactive; SARS PLP yeast: inactive; Pf growth 48h: 10µM

What do the screens show for `C[N+](C)(CCOc1ccccc1)Cc1ccccc1` (tested in a mixture with another compound)?
Pf growth 96h: inactive; Sm TGR inh: inactive; HCMV inh: inactive; SARS PLP yeast: inconclusive; Pf growth 48h: 10µM

What do the screens show for `COC(=O)c1ccc2nc(-c3ccco3)c(Cc3ccsc3)n2c1`?
HCMV inh: inactive

Results for COc1ccc(-n2nc3c(N4CCCC(C(=O)NCCc5ccccc5C)C4)nnc(C)c3c2C)cc1 (configuration not stated) ?
Sm TGR inh: inactive; HCMV inh: -87

What do the screens show for `COc1ccc(CNC(=O)CN(Cc2ccc(F)cc2)C(=O)c2csnn2)cc1`?
Pf growth 96h: inactive; HCV inh: inactive; HCMV inh: inactive; SARS PLP yeast: inactive; Pf growth 48h: inactive

Results for CC(C)(C)C1CCC(N2CCN(c3ccccc3)CC2)CC1 (configuration not stated) ?
Pf growth 96h: inconclusive; HCV inh: inconclusive; Sm TGR inh: inactive; HCMV inh: inactive; SARS PLP yeast: inactive; Pf growth 48h: inactive

Results for O=C1OC(CC(=O)N(Cc2nnc(-c3ccccc3Cl)o2)C2CC2)c2ccccc21 (configuration not stated) ?
Pf growth 96h: inactive; HCV inh: inactive; Sm TGR inh: inactive; HCMV inh: inconclusive; SARS PLP yeast: inactive; Pf growth 48h: inconclusive

What do the screens show for `Nc1nc(Nc2ccccc2)sc1C(=O)c1ccccc1`?
Pf growth 96h: inactive; HCV inh: inconclusive; Sm TGR inh: inactive; HCMV inh: -88; SARS PLP yeast: inactive; Pf growth 48h: inactive

Results for CC(C)CCNC(=O)c1ccc2nc(Cc3ccccc3)oc2c1 ?
Sm TGR inh: inactive; HCMV inh: inactive

What do the screens show for `C[C@H]1CN([C@@H](C)CO)C(=O)CCCn2cc(nn2)CO[C@@H]1CN(C)S(=O)(=O)c1cn(C)cn1`?
HCMV inh: inactive

How did O=C(CSc1nc(-c2ccccc2)c(-c2ccccc2)[nH]1)N1CCN(S(=O)(=O)c2ccccc2)CC1 do in these assays?
Pf growth 96h: inconclusive; HCV inh: inconclusive; Sm TGR inh: inactive; HCMV inh: -88; SARS PLP yeast: inactive

What do the screens show for `O=c1c2ccccc2ncn1CCCSc1ccc(Cl)cc1`?
Pf growth 96h: inactive; HCV inh: inactive; Sm TGR inh: inactive; HCMV inh: inactive; SARS PLP yeast: inactive; Pf growth 48h: inactive

What do the screens show for `Cc1sc2ncnc(SCC(=O)c3ccc4c(c3)OCCO4)c2c1-c1ccccc1`?
Pf growth 96h: inactive; HCV inh: inconclusive; Sm TGR inh: inactive; HCMV inh: inactive; SARS PLP yeast: inactive; Pf growth 48h: inconclusive

Results for CC(=O)O[C@@H](C)C[N+](C)(C)C ?
Pf growth 96h: inactive; Pf growth 48h: inactive

Results for N#CC1=C2SCN(Cc3ccccc3)CN2C(=O)CC1c1cccs1 (configuration not stated) ?
Pf growth 96h: inactive; HCV inh: inactive; Sm TGR inh: inactive; HCMV inh: inactive; SARS PLP yeast: inactive

Results for CN(C)c1cccc(C(=O)N2CCCC(C(=O)c3cc(F)ccc3F)C2)c1 (configuration not stated) ?
Pf growth 96h: inactive; HCV inh: inactive; Sm TGR inh: inactive; HCMV inh: inactive; SARS PLP yeast: inactive; Pf growth 48h: inconclusive

What do the screens show for `CC(=O)CCC(=O)N1CCC(n2nccc2NC(=O)c2ccccc2C)CC1`?
Pf growth 96h: inactive; Sm TGR inh: inactive; HCMV inh: inactive; SARS PLP yeast: inactive; Pf growth 48h: inactive

What do the screens show for `CCOc1ccc(OCCC(=O)OCC(=O)NCc2ccccc2)cc1`?
Pf growth 96h: inactive; HCV inh: inactive; Sm TGR inh: inactive; HCMV inh: inactive; SARS PLP yeast: inactive; Pf growth 48h: inactive

Results for O=C(O)c1ccc2c(c1)C(=O)N(CCc1ccccc1)C2=O ?
Pf growth 96h: inconclusive; HCV inh: inactive; Sm TGR inh: inactive; HCMV inh: inactive; SARS PLP yeast: inactive; Pf growth 48h: inactive

What do the screens show for `O=C(NCCC1=CCCCC1)C1CCCN(S(=O)(=O)c2cnc[nH]2)C1` (configuration not stated)?
Pf growth 96h: 12µM; HCV inh: inactive; Sm TGR inh: inactive; HCMV inh: inactive; SARS PLP yeast: inactive

How did CC(C)N(Cc1ccccc1)C(=O)C1CCCN(c2ncnc3c2nc2n3CCCCC2)C1 (configuration not stated) do in these assays?
Pf growth 96h: inactive; HCV inh: inconclusive; Sm TGR inh: inactive; HCMV inh: -60.4; SARS PLP yeast: inactive; Pf growth 48h: inconclusive

What do the screens show for `COCCNC(=O)/C(C#N)=C/c1c(N2CCN(c3ccccc3)CC2)nc2c(C)cccn2c1=O`?
Pf growth 96h: inconclusive; HCV inh: inactive; Sm TGR inh: inactive; HCMV inh: inactive; SARS PLP yeast: inactive; Pf growth 48h: 13µM

How did O=C(c1ccccc1)N1c2nc(-c3ccco3)nn2C2(CCCCC2)[C@@H]2CCCC[C@@H]21 do in these assays?
Sm TGR inh: inconclusive; HCMV inh: inactive

How did CC[C@H](C)/C=C(C)/C=C/C1=CC2=CC(=O)[C@]3(C)OC(=O)[C@@H](C(C)=O)[C@@H]3C2=CO1 do in these assays?
Pf growth 96h: inactive; HCV inh: inactive; Sm TGR inh: 14µM; HCMV inh: inactive; SARS PLP yeast: inactive; Pf growth 48h: inconclusive

How did COc1ccc(C2c3[nH]c4ccccc4c3CCN2C(=O)c2cc3ncccn3n2)c(F)c1 (configuration not stated) do in these assays?
Pf growth 96h: inactive; HCV inh: inconclusive; Sm TGR inh: inactive; HCMV inh: inactive; SARS PLP yeast: inactive; Pf growth 48h: 13µM

How did CCOc1ccccc1N1CCN(CC(=O)N(C)CC(=O)Nc2ccccc2CC)CC1 do in these assays?
HCMV inh: inactive

Bioassay records as filed in PubChem BioAssay.
